Test results reported in publication PMC11006913.

Legend:
Assay in all cases: PBM; 200 nM protein, PBS
Settings in all cases: dsDNA, one strand shown
HESX1 [1] = biological target: HESX1 (Homo sapiens, UniProt Q9UBX0 95-180, R165K)
SHOX [2] = biological target: SHOX (Homo sapiens, UniProt O15266 103-189)
ALX4 = ALX4 (Homo sapiens, UniProt Q9H161 200-286, Q225E)
HESX1 [3] = biological target: HESX1 (Homo sapiens, UniProt Q9UBX0 95-180)
MSX2 = MSX2 (Homo sapiens, UniProt P35548 130-214, R199I)
ALX1 [4] = biological target: ALX1 (Homo sapiens, UniProt Q15699 118-204, L144V)
ALX3 [5] = biological target: ALX3 (Homo sapiens, UniProt O95076 139-225, N203Q)
SHOX [6] = biological target: SHOX (Homo sapiens, UniProt O15266 103-189, R173C)
ALX1 [7] = biological target: ALX1 (Homo sapiens, UniProt Q15699 118-204, L144R)
ALX3 [8] = biological target: ALX3 (Homo sapiens, UniProt O95076 139-225)
PROP1 [9] = biological target: PROP1 (Homo sapiens, UniProt O75360 56-141)
HESX1 [10] = biological target: HESX1 (Homo sapiens, UniProt Q9UBX0 95-180, R109Q)
PROP1 [11] = biological target: PROP1 (Homo sapiens, UniProt O75360 56-141, R99H)
ALX3 [12] = biological target: ALX3 (Homo sapiens, UniProt O95076 139-225, L168Q)
HESX1 [13] = biological target: HESX1 (Homo sapiens, UniProt Q9UBX0 95-180, P111T)
ALX3 [14] = biological target: ALX3 (Homo sapiens, UniProt O95076 139-225, L168V)
PROP1 [15] = biological target: PROP1 (Homo sapiens, UniProt O75360 56-141, F88S)
HESX1 [16] = biological target: HESX1 (Homo sapiens, UniProt Q9UBX0 95-180, F115L)
ALX1 [17] = biological target: ALX1 (Homo sapiens, UniProt Q15699 118-204)
ALX3 [18] = biological target: ALX3 (Homo sapiens, UniProt O95076 139-225, N203S)
Chain of ALX3 (Homo sapiens, UniProt O95076 139-225, N203S) (O95076 139-225 N203S): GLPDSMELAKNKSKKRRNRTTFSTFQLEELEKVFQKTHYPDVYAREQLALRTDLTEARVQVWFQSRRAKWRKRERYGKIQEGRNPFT

Chain of HESX1 (Homo sapiens, UniProt Q9UBX0 95-180, F115L) (Q9UBX0 95-180 F115L): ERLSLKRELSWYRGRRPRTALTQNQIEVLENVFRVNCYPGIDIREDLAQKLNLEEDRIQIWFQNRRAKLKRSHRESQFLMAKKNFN
Chain of HESX1 (Homo sapiens, UniProt Q9UBX0 95-180, R165K) (Q9UBX0 95-180 R165K): as the sequence (Q9UBX0 95-180 F115L) above, with L21F, R71K counted along it
Chain of HESX1 (Homo sapiens, UniProt Q9UBX0 95-180) (Q9UBX0 95-180): as the sequence (Q9UBX0 95-180 F115L) above, with L21F counted along it
Chain of MSX2 (P35548 130-214 R199I): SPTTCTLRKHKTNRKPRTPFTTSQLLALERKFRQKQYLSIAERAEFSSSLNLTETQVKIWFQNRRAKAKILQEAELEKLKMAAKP
Chain of PROP1 (Homo sapiens, UniProt O75360 56-141, F88S) (O75360 56-141 F88S): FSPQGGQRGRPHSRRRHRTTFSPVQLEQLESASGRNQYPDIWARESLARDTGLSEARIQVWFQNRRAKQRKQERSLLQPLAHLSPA
Chain of SHOX (Homo sapiens, UniProt O15266 103-189) (O15266 103-189): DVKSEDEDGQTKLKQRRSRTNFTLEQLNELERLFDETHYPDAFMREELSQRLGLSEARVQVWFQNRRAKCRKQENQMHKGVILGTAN
Chain of HESX1 (Homo sapiens, UniProt Q9UBX0 95-180, R109Q) (Q9UBX0 95-180 R109Q): as the sequence (Q9UBX0 95-180 F115L) above, with R15Q, L21F counted along it
Chain of ALX4 (Q9H161 200-286 Q225E): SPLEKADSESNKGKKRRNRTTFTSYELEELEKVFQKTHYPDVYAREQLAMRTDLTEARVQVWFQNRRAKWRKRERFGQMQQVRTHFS
Chain of HESX1 (Homo sapiens, UniProt Q9UBX0 95-180, P111T) (Q9UBX0 95-180 P111T): as the sequence (Q9UBX0 95-180 F115L) above, with P17T, L21F counted along it
Chain of ALX3 (Homo sapiens, UniProt O95076 139-225, N203Q) (O95076 139-225 N203Q): as the sequence (O95076 139-225 N203S) above, with S65Q counted along it
Chain of ALX3 (Homo sapiens, UniProt O95076 139-225, L168V) (O95076 139-225 L168V): as the sequence (O95076 139-225 N203S) above, with L30V, S65N counted along it
Chain of PROP1 (Homo sapiens, UniProt O75360 56-141, R99H) (O75360 56-141 R99H): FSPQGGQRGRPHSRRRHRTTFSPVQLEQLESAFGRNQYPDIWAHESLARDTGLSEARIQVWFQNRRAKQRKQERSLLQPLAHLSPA
Chain of PROP1 (Homo sapiens, UniProt O75360 56-141) (O75360 56-141): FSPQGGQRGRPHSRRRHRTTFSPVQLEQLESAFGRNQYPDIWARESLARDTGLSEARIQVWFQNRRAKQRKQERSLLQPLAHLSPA
Chain of SHOX (Homo sapiens, UniProt O15266 103-189, R173C) (O15266 103-189 R173C): as the sequence (O15266 103-189) above, with R71C counted along it
Chain of ALX3 (Homo sapiens, UniProt O95076 139-225) (O95076 139-225): as the sequence (O95076 139-225 N203S) above, with S65N counted along it
Chain of ALX1 (Homo sapiens, UniProt Q15699 118-204) (Q15699 118-204): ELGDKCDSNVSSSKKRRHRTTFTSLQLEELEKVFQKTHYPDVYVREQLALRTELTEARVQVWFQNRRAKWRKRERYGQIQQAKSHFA
Chain of ALX1 (Homo sapiens, UniProt Q15699 118-204, L144V) (Q15699 118-204 L144V): as the sequence (Q15699 118-204) above, with L27V counted along it
Chain of ALX3 (Homo sapiens, UniProt O95076 139-225, L168Q) (O95076 139-225 L168Q): as the sequence (O95076 139-225 N203S) above, with L30Q, S65N counted along it
Chain of ALX1 (Homo sapiens, UniProt Q15699 118-204, L144R) (Q15699 118-204 L144R): as the sequence (Q15699 118-204) above, with L27R counted along it

CTTAATTA was tested, and the binding signal (HESX1 [1]) was 13.6 upbm affinity estimate (log intensity, higher = more binding, comparable within an allelic series), the binding signal (SHOX [2]) was 13.2 upbm affinity estimate (log intensity, higher = more binding, comparable within an allelic series) and the binding signal (ALX4) was 14.3 upbm affinity estimate (log intensity, higher = more binding, comparable within an allelic series). For the same sequence, the binding signal (HESX1 [3]) was 13.4 upbm affinity estimate (log intensity, higher = more binding, comparable within an allelic series), the binding signal (MSX2) was 13.1 upbm affinity estimate (log intensity, higher = more binding, comparable within an allelic series) and the binding signal (ALX1 [4]) was 12.3 upbm affinity estimate (log intensity, higher = more binding, comparable within an allelic series). For the same sequence, the binding signal (ALX3 [5]) was 8.7 upbm affinity estimate (log intensity, higher = more binding, comparable within an allelic series), the binding signal (SHOX [6]) was 10.8 upbm affinity estimate (log intensity, higher = more binding, comparable within an allelic series) and the binding signal (ALX1 [7]) was 11.9 upbm affinity estimate (log intensity, higher = more binding, comparable within an allelic series). The binding signal (ALX3 [8]) was 12.9 upbm affinity estimate (log intensity, higher = more binding, comparable within an allelic series), the binding signal (PROP1 [9]) was 12.1 upbm affinity estimate (log intensity, higher = more binding, comparable within an allelic series) and the binding signal (HESX1 [10]) was 10.5 upbm affinity estimate (log intensity, higher = more binding, comparable within an allelic series). For the same sequence, the binding signal (PROP1 [11]) was 12.1 upbm affinity estimate (log intensity, higher = more binding, comparable within an allelic series), the binding signal (ALX3 [12]) was 11.4 upbm affinity estimate (log intensity, higher = more binding, comparable within an allelic series) and the binding signal (HESX1 [13]) was 12.3 upbm affinity estimate (log intensity, higher = more binding, comparable within an allelic series). The binding signal (ALX3 [14]) was 11.1 upbm affinity estimate (log intensity, higher = more binding, comparable within an allelic series), the binding signal (PROP1 [15]) was 8.21 upbm affinity estimate (log intensity, higher = more binding, comparable within an allelic series) and the binding signal (HESX1 [16]) was 8.38 upbm affinity estimate (log intensity, higher = more binding, comparable within an allelic series). The binding signal (ALX1 [17]) was 12.9 upbm affinity estimate (log intensity, higher = more binding, comparable within an allelic series) and the binding signal (ALX3 [18]) was 8.85 upbm affinity estimate (log intensity, higher = more binding, comparable within an allelic series).

For TAATTAAA, the binding signal (HESX1 [1]) was 13.1 upbm affinity estimate (log intensity, higher = more binding, comparable within an allelic series), the binding signal (SHOX [2]) was 12.8 upbm affinity estimate (log intensity, higher = more binding, comparable within an allelic series) and the binding signal (ALX4) was 14.1 upbm affinity estimate (log intensity, higher = more binding, comparable within an allelic series). The binding signal (HESX1 [3]) was 13.1 upbm affinity estimate (log intensity, higher = more binding, comparable within an allelic series), the binding signal (MSX2) was 12.9 upbm affinity estimate (log intensity, higher = more binding, comparable within an allelic series) and the binding signal (ALX1 [4]) was 11.9 upbm affinity estimate (log intensity, higher = more binding, comparable within an allelic series). The binding signal (ALX3 [5]) was 8.59 upbm affinity estimate (log intensity, higher = more binding, comparable within an allelic series), the binding signal (SHOX [6]) was 10.6 upbm affinity estimate (log intensity, higher = more binding, comparable within an allelic series) and the binding signal (ALX1 [7]) was 11.6 upbm affinity estimate (log intensity, higher = more binding, comparable within an allelic series). The binding signal (ALX3 [8]) was 12.8 upbm affinity estimate (log intensity, higher = more binding, comparable within an allelic series), the binding signal (PROP1 [9]) was 11.9 upbm affinity estimate (log intensity, higher = more binding, comparable within an allelic series) and the binding signal (HESX1 [10]) was 10 upbm affinity estimate (log intensity, higher = more binding, comparable within an allelic series). The binding signal (PROP1 [11]) was 11.9 upbm affinity estimate (log intensity, higher = more binding, comparable within an allelic series), the binding signal (ALX3 [12]) was 11.3 upbm affinity estimate (log intensity, higher = more binding, comparable within an allelic series) and the binding signal (HESX1 [13]) was 12.1 upbm affinity estimate (log intensity, higher = more binding, comparable within an allelic series). The binding signal (ALX3 [14]) was 11.1 upbm affinity estimate (log intensity, higher = more binding, comparable within an allelic series), the binding signal (PROP1 [15]) was 8.07 upbm affinity estimate (log intensity, higher = more binding, comparable within an allelic series) and the binding signal (HESX1 [16]) was 8.41 upbm affinity estimate (log intensity, higher = more binding, comparable within an allelic series). The binding signal (ALX1 [17]) was 12.6 upbm affinity estimate (log intensity, higher = more binding, comparable within an allelic series) and the binding signal (ALX3 [18]) was 8.72 upbm affinity estimate (log intensity, higher = more binding, comparable within an allelic series).

With ATAATTAA the binding signal (HESX1 [1]) was 13.5 upbm affinity estimate (log intensity, higher = more binding, comparable within an allelic series), the binding signal (SHOX [2]) was 12.7 upbm affinity estimate (log intensity, higher = more binding, comparable within an allelic series) and the binding signal (ALX4) was 14.2 upbm affinity estimate (log intensity, higher = more binding, comparable within an allelic series). The binding signal (HESX1 [3]) was 13.3 upbm affinity estimate (log intensity, higher = more binding, comparable within an allelic series), the binding signal (MSX2) was 13 upbm affinity estimate (log intensity, higher = more binding, comparable within an allelic series) and the binding signal (ALX1 [4]) was 12.3 upbm affinity estimate (log intensity, higher = more binding, comparable within an allelic series). For the same sequence, the binding signal (ALX3 [5]) was 8.66 upbm affinity estimate (log intensity, higher = more binding, comparable within an allelic series), the binding signal (SHOX [6]) was 10.3 upbm affinity estimate (log intensity, higher = more binding, comparable within an allelic series) and the binding signal (ALX1 [7]) was 11.9 upbm affinity estimate (log intensity, higher = more binding, comparable within an allelic series). For the same sequence, the binding signal (ALX3 [8]) was 12.9 upbm affinity estimate (log intensity, higher = more binding, comparable within an allelic series), the binding signal (PROP1 [9]) was 11.9 upbm affinity estimate (log intensity, higher = more binding, comparable within an allelic series) and the binding signal (HESX1 [10]) was 9.82 upbm affinity estimate (log intensity, higher = more binding, comparable within an allelic series). For the same sequence, the binding signal (PROP1 [11]) was 11.9 upbm affinity estimate (log intensity, higher = more binding, comparable within an allelic series), the binding signal (ALX3 [12]) was 11.2 upbm affinity estimate (log intensity, higher = more binding, comparable within an allelic series) and the binding signal (HESX1 [13]) was 12 upbm affinity estimate (log intensity, higher = more binding, comparable within an allelic series). For the same sequence, the binding signal (ALX3 [14]) was 10.9 upbm affinity estimate (log intensity, higher = more binding, comparable within an allelic series), the binding signal (PROP1 [15]) was 8.13 upbm affinity estimate (log intensity, higher = more binding, comparable within an allelic series) and the binding signal (HESX1 [16]) was 8.29 upbm affinity estimate (log intensity, higher = more binding, comparable within an allelic series). The binding signal (ALX1 [17]) was 12.8 upbm affinity estimate (log intensity, higher = more binding, comparable within an allelic series) and the binding signal (ALX3 [18]) was 8.77 upbm affinity estimate (log intensity, higher = more binding, comparable within an allelic series).

In the case of AATAATTA, the binding signal (HESX1 [1]) is reported as 13 upbm affinity estimate (log intensity, higher = more binding, comparable within an allelic series), the binding signal (SHOX [2]) is reported as 12.1 upbm affinity estimate (log intensity, higher = more binding, comparable within an allelic series) and the binding signal (ALX4) is reported as 13.7 upbm affinity estimate (log intensity, higher = more binding, comparable within an allelic series). For the same sequence, the binding signal (HESX1 [3]) was 13 upbm affinity estimate (log intensity, higher = more binding, comparable within an allelic series), the binding signal (MSX2) was 13.1 upbm affinity estimate (log intensity, higher = more binding, comparable within an allelic series) and the binding signal (ALX1 [4]) was 11.9 upbm affinity estimate (log intensity, higher = more binding, comparable within an allelic series). The binding signal (ALX3 [5]) was 8.63 upbm affinity estimate (log intensity, higher = more binding, comparable within an allelic series), the binding signal (SHOX [6]) was 9.86 upbm affinity estimate (log intensity, higher = more binding, comparable within an allelic series) and the binding signal (ALX1 [7]) was 11.7 upbm affinity estimate (log intensity, higher = more binding, comparable within an allelic series). The binding signal (ALX3 [8]) was 12.8 upbm affinity estimate (log intensity, higher = more binding, comparable within an allelic series), the binding signal (PROP1 [9]) was 11.8 upbm affinity estimate (log intensity, higher = more binding, comparable within an allelic series) and the binding signal (HESX1 [10]) was 9.38 upbm affinity estimate (log intensity, higher = more binding, comparable within an allelic series). For the same sequence, the binding signal (PROP1 [11]) was 11.6 upbm affinity estimate (log intensity, higher = more binding, comparable within an allelic series), the binding signal (ALX3 [12]) was 10.9 upbm affinity estimate (log intensity, higher = more binding, comparable within an allelic series) and the binding signal (HESX1 [13]) was 11.5 upbm affinity estimate (log intensity, higher = more binding, comparable within an allelic series). The binding signal (ALX3 [14]) was 10.6 upbm affinity estimate (log intensity, higher = more binding, comparable within an allelic series), the binding signal (PROP1 [15]) was 7.89 upbm affinity estimate (log intensity, higher = more binding, comparable within an allelic series) and the binding signal (HESX1 [16]) was 8.2 upbm affinity estimate (log intensity, higher = more binding, comparable within an allelic series). The binding signal (ALX1 [17]) was 12.5 upbm affinity estimate (log intensity, higher = more binding, comparable within an allelic series) and the binding signal (ALX3 [18]) was 8.7 upbm affinity estimate (log intensity, higher = more binding, comparable within an allelic series).
